# Targets with a hit are over-represented here; the source holds about 7,900 in all. About 0.6% of all pairs of compound and target were hits. A number with no mark means an inactive call.
# Experiments:
# Test in all cases: log2 fold change, soluble protein after heating vs DMSO (PISA); higher = thermal stabilisation; K562 cells, 10 uM, 30 min; active = over 0.2 and 3.5 SD of the protein, either way, in both replicates (recomputed)
# [1] = compound: COC1=CC=C(C=C1)CN2C=CC3=C2C=C(C=C3)C(=O)NO
# Outline: (§1)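 For each measurement, 10 μM compound was applied for 30 min to K562 cells at 2×10^6 cells/mL. Aliquots were heated for 3 min across 48°C-58°C, pooled, and extracted in PBS with 0.5% NP-40 at 4°C; the supernatant after 21,000xg for 90 min was soluble protein. This was quantified by TMTpro 16plex LC-MS/MS with channel sums equalised, and thermal stability was reported relative to control samples from duplicates, on a log2 fold-change scale.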
# [2] = compound: CON(C)C(=O)N1N=C(c2cc(F)ccc2F)S[C@@]1(CCCN)c1ccccc1 [filanesib]
# Outline: as §1
# [3] = compound: CO[C@H]1C[C@@H]2CC[C@@H](C)[C@@](O)(O2)C(=O)C(=O)N2CCCC[C@H]2C(=O)O[C@H]([C@H](C)C[C@@H]2CC[C@H](n3cnnn3)[C@H](OC)C2)CC(=O)[C@H](C)/C=C(\C)[C@@H](O)[C@@H](OC)C(=O)[C@H](C)C[C@H](C)/C=C/C=C/C=C/1C [zotarolimus]
# Outline: as §1
# [4] = compound: COc1cc(C(=O)O)ccc1NC(=O)[C@@H]1N[C@@H](CC(C)(C)C)[C@](C#N)(c2ccc(Cl)cc2F)[C@H]1c1cccc(Cl)c1F [idasanutlin]
# Outline: as §1
# [5] = compound: COc1cc(Nc2ncc3c(n2)-c2ccc(Cl)cc2C(c2c(F)cccc2OC)=NC3)ccc1C(=O)O [alisertib]
# Outline: as §1
# [6] = compound: COc1cc2nc(-c3cc(F)ccc3O)nc(N[C@@H]3CNC[C@H]3C(C)(C)O)c2cc1OC
# Outline: as §1
# [7] = compound: COc1cc2ncnc(Nc3ccc(F)c(Cl)c3)c2cc1OCCCN1CCOCC1 [gefitinib]
# Outline: as §1
# [8] = compound: COc1cccc2cc(-c3nc([C@H]4CC[C@H](C(=O)O)CC4)n4ncnc(N)c34)[nH]c12
# Outline: as §1
# [9] = compound: CS(=O)(=O)CCNCc1ccc(-c2ccc3ncnc(Nc4ccc(OCc5cccc(F)c5)c(Cl)c4)c3c2)o1 [lapatinib]
# Outline: as §1
# [10] = compound: CS(=O)(=O)N1CCN(Cc2cc3nc(-c4cccc5[nH]ncc45)nc(N4CCOCC4)c3s2)CC1 [pictilisib]
# Outline: as §1
# Chain of UniProt Q15582 (Q15582 whole entry, looked up): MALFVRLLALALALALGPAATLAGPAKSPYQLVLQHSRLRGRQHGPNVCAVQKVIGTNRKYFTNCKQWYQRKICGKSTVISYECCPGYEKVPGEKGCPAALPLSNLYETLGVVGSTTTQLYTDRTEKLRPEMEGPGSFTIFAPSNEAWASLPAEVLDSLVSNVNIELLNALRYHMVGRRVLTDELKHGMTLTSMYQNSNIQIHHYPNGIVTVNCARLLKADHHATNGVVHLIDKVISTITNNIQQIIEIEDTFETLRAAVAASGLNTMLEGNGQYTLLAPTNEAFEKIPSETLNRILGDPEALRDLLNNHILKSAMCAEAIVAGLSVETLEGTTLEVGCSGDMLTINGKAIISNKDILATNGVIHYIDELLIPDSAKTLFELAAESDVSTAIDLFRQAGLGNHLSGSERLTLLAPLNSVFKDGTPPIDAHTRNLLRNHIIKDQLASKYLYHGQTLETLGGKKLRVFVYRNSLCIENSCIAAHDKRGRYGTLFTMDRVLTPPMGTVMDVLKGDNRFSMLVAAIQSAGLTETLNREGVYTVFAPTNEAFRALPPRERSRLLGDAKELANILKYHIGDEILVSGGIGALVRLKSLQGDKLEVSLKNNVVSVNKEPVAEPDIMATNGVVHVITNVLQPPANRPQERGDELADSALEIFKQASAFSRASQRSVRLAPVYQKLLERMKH
# Chain of UniProt P51532 (P51532 whole entry, looked up): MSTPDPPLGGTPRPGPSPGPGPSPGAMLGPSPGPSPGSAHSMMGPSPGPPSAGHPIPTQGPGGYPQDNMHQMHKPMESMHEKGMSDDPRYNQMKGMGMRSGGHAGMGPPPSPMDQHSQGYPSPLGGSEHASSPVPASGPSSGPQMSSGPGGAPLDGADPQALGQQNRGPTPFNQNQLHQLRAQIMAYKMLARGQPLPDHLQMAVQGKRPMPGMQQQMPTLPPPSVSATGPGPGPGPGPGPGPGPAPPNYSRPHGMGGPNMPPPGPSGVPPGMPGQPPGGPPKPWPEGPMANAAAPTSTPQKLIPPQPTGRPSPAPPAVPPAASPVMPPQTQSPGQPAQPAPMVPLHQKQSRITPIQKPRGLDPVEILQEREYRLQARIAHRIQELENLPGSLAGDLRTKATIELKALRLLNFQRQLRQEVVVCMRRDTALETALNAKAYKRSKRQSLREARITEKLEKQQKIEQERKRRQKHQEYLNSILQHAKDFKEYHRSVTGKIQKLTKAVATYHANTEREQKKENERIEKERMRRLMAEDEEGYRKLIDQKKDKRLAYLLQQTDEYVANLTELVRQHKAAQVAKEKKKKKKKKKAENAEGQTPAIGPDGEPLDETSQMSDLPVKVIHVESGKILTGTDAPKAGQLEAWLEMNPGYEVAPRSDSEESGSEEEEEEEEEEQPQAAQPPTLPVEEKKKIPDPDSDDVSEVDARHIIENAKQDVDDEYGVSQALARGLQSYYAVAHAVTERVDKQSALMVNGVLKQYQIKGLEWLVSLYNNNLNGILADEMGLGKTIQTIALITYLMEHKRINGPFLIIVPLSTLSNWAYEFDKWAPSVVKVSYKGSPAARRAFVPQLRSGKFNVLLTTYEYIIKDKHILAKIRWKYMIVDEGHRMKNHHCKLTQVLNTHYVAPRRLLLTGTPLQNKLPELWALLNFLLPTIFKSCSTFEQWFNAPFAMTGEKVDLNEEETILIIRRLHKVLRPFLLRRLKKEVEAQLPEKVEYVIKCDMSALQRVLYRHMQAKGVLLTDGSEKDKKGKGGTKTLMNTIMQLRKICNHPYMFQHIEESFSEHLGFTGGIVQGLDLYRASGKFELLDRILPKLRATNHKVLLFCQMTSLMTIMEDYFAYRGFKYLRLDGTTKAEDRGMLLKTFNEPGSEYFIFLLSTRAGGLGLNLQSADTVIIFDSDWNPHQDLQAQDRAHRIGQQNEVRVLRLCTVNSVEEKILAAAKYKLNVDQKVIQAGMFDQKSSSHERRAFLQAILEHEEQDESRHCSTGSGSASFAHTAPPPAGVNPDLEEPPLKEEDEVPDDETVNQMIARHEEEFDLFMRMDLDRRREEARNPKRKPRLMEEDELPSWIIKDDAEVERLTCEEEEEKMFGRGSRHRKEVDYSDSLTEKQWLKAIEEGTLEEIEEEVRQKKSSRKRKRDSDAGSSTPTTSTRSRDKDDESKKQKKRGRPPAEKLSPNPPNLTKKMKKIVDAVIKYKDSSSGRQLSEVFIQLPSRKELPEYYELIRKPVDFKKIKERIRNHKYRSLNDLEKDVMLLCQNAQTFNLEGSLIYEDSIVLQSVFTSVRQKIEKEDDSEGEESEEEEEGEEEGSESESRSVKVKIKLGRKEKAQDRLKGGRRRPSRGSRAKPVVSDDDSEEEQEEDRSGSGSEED
# Chain of UniProt P56962 (P56962 whole entry, looked up): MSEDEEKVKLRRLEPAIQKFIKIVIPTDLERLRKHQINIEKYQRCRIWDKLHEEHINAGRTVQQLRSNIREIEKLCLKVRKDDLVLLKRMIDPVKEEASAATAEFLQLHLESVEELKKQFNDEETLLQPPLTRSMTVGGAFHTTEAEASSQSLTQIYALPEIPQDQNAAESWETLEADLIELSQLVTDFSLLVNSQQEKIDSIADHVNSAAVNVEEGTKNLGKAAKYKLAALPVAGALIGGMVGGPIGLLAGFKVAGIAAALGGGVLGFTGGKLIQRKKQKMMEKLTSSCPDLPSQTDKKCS
# Chain of UniProt Q9NQZ5 (Q9NQZ5 whole entry, looked up): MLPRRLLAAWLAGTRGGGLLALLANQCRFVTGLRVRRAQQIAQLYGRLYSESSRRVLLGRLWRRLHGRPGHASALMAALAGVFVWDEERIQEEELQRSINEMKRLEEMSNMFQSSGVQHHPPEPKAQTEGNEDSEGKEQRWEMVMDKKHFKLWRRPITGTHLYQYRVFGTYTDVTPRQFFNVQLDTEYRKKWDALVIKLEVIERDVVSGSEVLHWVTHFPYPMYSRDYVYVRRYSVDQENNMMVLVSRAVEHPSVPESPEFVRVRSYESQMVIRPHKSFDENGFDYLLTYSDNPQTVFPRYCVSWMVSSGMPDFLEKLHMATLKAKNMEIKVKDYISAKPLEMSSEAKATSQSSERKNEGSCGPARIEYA
# Chain of UniProt P53597 (P53597 whole entry, looked up): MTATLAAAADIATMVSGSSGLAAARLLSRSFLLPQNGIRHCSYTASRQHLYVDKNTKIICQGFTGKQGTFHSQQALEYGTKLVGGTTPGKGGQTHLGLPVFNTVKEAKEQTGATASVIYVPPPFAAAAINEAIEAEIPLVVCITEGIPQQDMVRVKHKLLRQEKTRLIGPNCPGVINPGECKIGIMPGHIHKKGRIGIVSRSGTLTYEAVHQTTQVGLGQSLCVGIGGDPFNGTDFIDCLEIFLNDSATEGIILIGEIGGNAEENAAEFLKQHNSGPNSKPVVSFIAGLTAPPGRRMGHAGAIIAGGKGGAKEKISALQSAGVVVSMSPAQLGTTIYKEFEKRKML
# Chain of UniProt Q86VD7 (Q86VD7 whole entry, looked up): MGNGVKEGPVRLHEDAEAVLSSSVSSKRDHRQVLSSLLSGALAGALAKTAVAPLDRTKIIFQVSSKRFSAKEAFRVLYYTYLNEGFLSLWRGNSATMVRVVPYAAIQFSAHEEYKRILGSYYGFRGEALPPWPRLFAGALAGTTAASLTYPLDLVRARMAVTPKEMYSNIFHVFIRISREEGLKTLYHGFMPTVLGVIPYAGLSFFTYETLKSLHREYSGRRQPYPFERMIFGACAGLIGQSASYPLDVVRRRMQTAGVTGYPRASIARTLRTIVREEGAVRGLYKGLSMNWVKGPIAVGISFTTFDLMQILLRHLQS
# Chain of UniProt Q9Y5X1 (Q9Y5X1 whole entry, looked up): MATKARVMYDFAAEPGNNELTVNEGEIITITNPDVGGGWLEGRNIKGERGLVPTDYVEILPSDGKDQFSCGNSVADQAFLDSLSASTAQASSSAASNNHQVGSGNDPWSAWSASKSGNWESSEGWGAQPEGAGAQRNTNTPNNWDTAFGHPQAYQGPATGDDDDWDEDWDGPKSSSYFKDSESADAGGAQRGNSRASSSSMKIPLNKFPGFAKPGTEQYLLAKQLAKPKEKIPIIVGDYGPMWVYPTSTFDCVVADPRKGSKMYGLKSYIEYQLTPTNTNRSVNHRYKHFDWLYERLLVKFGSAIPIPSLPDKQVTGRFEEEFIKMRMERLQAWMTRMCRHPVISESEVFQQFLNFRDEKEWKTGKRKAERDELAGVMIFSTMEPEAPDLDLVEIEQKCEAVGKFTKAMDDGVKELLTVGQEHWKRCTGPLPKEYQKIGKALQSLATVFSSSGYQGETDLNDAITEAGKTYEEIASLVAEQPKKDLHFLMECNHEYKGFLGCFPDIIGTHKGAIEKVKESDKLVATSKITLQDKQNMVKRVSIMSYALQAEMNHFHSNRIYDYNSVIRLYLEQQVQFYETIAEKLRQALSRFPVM
# Chain of UniProt Q13596 (Q13596 whole entry, looked up): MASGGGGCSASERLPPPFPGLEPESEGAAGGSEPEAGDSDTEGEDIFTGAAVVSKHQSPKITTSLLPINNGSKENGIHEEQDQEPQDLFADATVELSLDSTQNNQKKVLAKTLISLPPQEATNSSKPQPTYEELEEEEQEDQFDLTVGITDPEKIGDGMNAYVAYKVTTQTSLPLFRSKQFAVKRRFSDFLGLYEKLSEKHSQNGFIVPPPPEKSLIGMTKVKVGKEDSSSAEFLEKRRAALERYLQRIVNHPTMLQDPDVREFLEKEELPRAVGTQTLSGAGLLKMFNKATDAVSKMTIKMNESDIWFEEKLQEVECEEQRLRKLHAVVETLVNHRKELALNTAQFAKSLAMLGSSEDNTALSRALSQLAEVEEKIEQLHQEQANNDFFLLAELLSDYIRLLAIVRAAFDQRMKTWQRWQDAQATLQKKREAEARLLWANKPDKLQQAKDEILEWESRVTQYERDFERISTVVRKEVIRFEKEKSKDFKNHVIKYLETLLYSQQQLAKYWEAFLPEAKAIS
# Chain of UniProt P04183 (P04183 whole entry, looked up): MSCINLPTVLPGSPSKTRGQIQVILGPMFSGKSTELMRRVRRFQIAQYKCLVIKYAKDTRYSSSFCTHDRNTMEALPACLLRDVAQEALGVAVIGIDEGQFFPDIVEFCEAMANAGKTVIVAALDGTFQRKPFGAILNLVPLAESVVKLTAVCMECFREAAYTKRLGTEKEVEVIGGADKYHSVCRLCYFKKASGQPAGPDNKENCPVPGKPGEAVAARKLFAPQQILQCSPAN
Target,log2 fold change [1],log2 fold change [2],log2 fold change [3],log2 fold change [4],log2 fold change [5],log2 fold change [6],log2 fold change [7],log2 fold change [8],log2 fold change [9],log2 fold change [10]
TERF2IP (UniProt Q9NYB0),-0.034,0.052,0.045,0.025,-0.032,-0.119,0.013,0.025,-0.008,-0.036
TGFBR1 isoform 2 (UniProt P36897),0.004,-0.001,-0.217,-0.007,-0.05,0.06,-0.029,-0.041,0.063,-0.073
TK1 (UniProt P04183),-0.012,-0.258 (active),-0.023,-0.011,-0.034,0.021,-0.018,0.073,-0.009,0.045
SSR3 isoform 2 (UniProt Q9UNL2),-0.236,-0.107,0.087,0.066,-0.015,-0.013,0.003,0.08,0.006,-0.096
STX17 (UniProt P56962),0.023,0.013,0.046,-0.027,-0.12,-0.081,0.027,-0.001,0.039,0.093
SRXN1 (UniProt Q9BYN0),0.406,0.076,0.022,-0.028,0.098,-0.036,0.012,0.001,0.151,-0.562 (active)
TELO2 (UniProt Q9Y4R8),-0.026,0.113,0.098,-0.103,-0.16,-0.122,0.004,-0.125,0.007,-0.023
SMARCA4 (UniProt P51532),-0.101,0.124,0.09,0.15,-0.086,0.273,,-0.038,-0.544 (active),0.025
SREK1 isoform 2 (UniProt Q8WXA9),0.26,-0.1,0.053,0.086,-0.096,-0.072,0.066,0.06,0.108,-0.001
SYNE1 (UniProt Q8NF91),0.316,-0.079,0.019,-0.029,0.002,,0.049,0.084,,0.187
SNX9 (UniProt Q9Y5X1),-0.002,-0.017,0.004,-0.01,-0.013,0.019,0.038,-0.059,-0.034,-0.036
SPAG9 isoform 4 (UniProt O60271),-0.02,0.078,-0.076,-0.006,0.062,,-0.007,-0.112,,
TFAM (UniProt Q00059),-0.035,0.048,0.01,0.046,-0.1,0.015,-0.026,-0.058,-0.012,-0.04
SLC30A10 (UniProt Q6XR72),0.06,0.032,-0.02,0.005,-0.12,0.003,0.095,0.032,0.001,0.095
SUN1 isoform 9 (UniProt O94901),-0.062,0.084,0.162,0.02,-0.059,-0.14,-0.053,0.122,0.052,-0.002
SNRPD3 (UniProt P62318),-0.169,0.152,-0.051,0.025,-0.132,0.039,-0.019,0.023,0.028,0.064
TBC1D9B (UniProt Q66K14),-0.037,0.151,0.042,-0.003,0.03,-0.026,-0.072,0.03,-0.031,0.068
SLC25A4 (UniProt P12235),-0.012,-0.024,-0.018,0.003,0.014,0.039,0.006,-0.012,-0.026,0.115
SP3 (UniProt Q02447),-0.001,-0.008,-0.024,0.052,-0.084,0.037,-0.038,-0.04,0.016,0.041
STARD7 (UniProt Q9NQZ5),0.006,-0.094,0.006,-0.063,0.027,-0.171,-0.035,0.031,0.003,0.01
SLC7A6 (UniProt Q92536),-0.236 (active),0.009,-0.001,-0.02,-0.069,0.028,0.073,0.048,0.033,0.048
TAOK3 (UniProt Q9H2K8),0.047,0.014,0.002,-0.003,-0.038,-0.049,0.001,-0.011,0.061,-0.001
STAT6 (UniProt P42226),0.019,0.091,0.055,0.102,0.094,0.002,0.014,0.155,-0.016,-0.13
STK38L (UniProt Q9Y2H1),-0.007,-0.009,0.036,-0.095,0.037,,0.029,-0.064,,0.05
TGFBI (UniProt Q15582),0.063,-0.054,-0.892 (active),0.084,-0.012,-0.003,-0.029,0.15,0.018,-0.083
SLC25A42 (UniProt Q86VD7),0.241 (active),-0.011,0.058,0.047,0.012,-0.029,0.063,0.043,0.084,-0.003
SUCLG1 (UniProt P53597),-0.046,-0.107,0.004,-0.107,0.037,0.051,-0.01,0.041,-0.043,0.003
SNX1 (UniProt Q13596),-0.021,-0.182,0.042,-0.013,-0.003,-0.063,-0.165,0,-0.027,-0.205
SLC30A7 (UniProt Q8NEW0),-0.105,-0.086,-0.025,-0.121,-0.019,0.088,0.017,0.184,-0.013,0.028
SLC39A11 (UniProt Q8N1S5),-0.014,-0.01,-0.078,-0.056,-0.113,-0.04,0.001,0.047,-0.038,-0.117
